# According to PubChem BioAssay (NCATS):
# Results filed as inconclusive are left out. Where a call stands in place of a potency, no number is given. Calls of active or inactive are those of the source. The call rests on the fitted dose curve; in most records, active means well fitted inhibition curve with a large enough effect; inconclusive means small, poorly fitted or top-dose-only effect; inactive means flat fitted curve, though single readings scatter.
# Target: Aldehyde dehydrogenase, mitochondrial (Homo sapiens) (UniProt P05091)
# Assay: qHTS for Inhibitors of the Aldehyde Dehydrogenase Family (ALDH2) Primary screen (AID 2061308); further: nearly all actives have a fitted effect of over 55% in size
# Conditions: ALDH2 enzyme inhibition qHTS, 1536-well; series mostly up to 56 µM
row,SMILES,Potency
1,N#CN1CCC(NC(=O)c2ccc(F)cc2)CC1,inactive
2,CC1=C(C(=O)Nc2ccccc2)C(c2ccccc2Br)N=C(Nc2nc3ccccc3o2)N1 (stereo not given),inactive
3,COc1ccc(C2=Nn3c(nnc3-c3ccccc3C)SC2)cc1OC,inactive
4,CCOc1ccc(CNc2ccc(-c3nc4ccccc4[nH]3)cc2)cc1,inactive
5,Cc1cc(/C=C2/C(=O)Nc3ccccc32)cc(C)c1O,inactive
6,COc1c(NS(=O)(=O)c2ccc(C)cc2)cccc1C(=O)Nc1nc(-c2ccccc2)cs1,inactive
7,COc1ccccc1NC(=O)c1cc(-c2ccc(C)c(C)c2)nc2ccccc12,inactive
8,CC(C)(C)c1ccccc1Nc1nc(C#N)nc(NC2CCCC2)n1,inactive
9,O=C1CCc2cc(S(=O)(=O)Nc3cccc(Cl)c3)ccc2N1,inactive
10,CC(C)(C)OC(=O)N[C@@H](Cc1ccc(O[S+](=O)([O-])c2cccc3cnccc23)cc1)C(=O)N1CCN(c2ccccc2)CC1,inactive
11,N#Cc1c(-c2ccccc2C(F)(F)F)nc2ccccc2c1NCc1ccc(-c2cccnc2)cc1,inactive
12,CNC(=O)C1=C(C)NC(Nc2nc3ccccc3o2)=NC1c1nn(C)cc1Cl (stereo not given),inactive
13,O=S(=O)(NCC1CCC(NS(=O)(=O)c2c(F)cccc2F)CC1)c1ccc2c(c1)OCCO2 (stereo not given),inactive
14,O=S(=O)(c1ccc(C(F)(F)F)cc1)N1CCN(S(=O)(=O)c2ccc3c(c2)OCCO3)CC1,inactive
15,COc1cccc(Nc2nn3c(=O)c4ccccc4nc3s2)c1,inactive
16,O=C1C2=C(CN1c1ccccc1)NC(Nc1nc3ccccc3o1)=NC2c1ccccc1Cl (stereo not given),inactive
17,O=C1CCCC2=C1C(c1[nH]ncc1Cl)NC(=NCc1ccoc1)N2 (stereo not given),inactive
18,CN1CCOc2ccc(S(=O)(=O)N3CCN(S(=O)(=O)c4c(F)cccc4F)CC3)cc21,inactive
19,Cc1cc2c(s1)c1cnn(Cc3cc(F)ccc3F)c(=O)c1n2C,inactive
20,Cc1ccc2nc3sc(C(=O)N4CCC(C(N)=O)CC4)cc3cc2c1,inactive

row,SMILES,Potency
1,CC(Nc1ccc([S+](=O)([O-])Nc2nccs2)cc1)c1ccccc1 (stereo not given),inactive
2,CCCn1c(C)nc2c(N3CCC(N(C)C)C3)nc(C)nc21 (stereo not given),inactive
3,Cc1ccc(NS(=O)(=O)c2ccc3c(c2)CCN(C(=O)C(F)(F)F)C3)cc1C,inactive
4,Cc1cc2c(s1)c1cnn(Cc3cccc4cccnc34)c(=O)c1n2C,inactive
5,CCCn1c(C)nc2c(NCC(C)(C)CN(C)C)nc(C)nc21,inactive
6,CS(=O)(=O)c1ccc(C(=O)OCC(=O)N2CCOCC2)cc1[N+](=O)[O-],inactive
7,N#Cc1c(-c2cccc(C(F)(F)F)c2)no[n+]1[O-],inactive
8,O=C(NC1CCCc2c1cnn2-c1ccc(F)cc1F)c1cccs1 (stereo not given),inactive
9,C=CCOc1cc(Cl)ccc1C(=O)NCCN(CC)CC,inactive
10,COc1cccc(OC)c1C1=Nn2c(nnc2-c2ccccc2O)SC1,inactive
11,O=C(CCc1ccccc1)Nc1cccc([S+](=O)([O-])Nc2ccccc2F)c1,inactive
12,COC/C=C/c1cc(F)c(S(=O)(=O)N2CCN(S(=O)(=O)c3ccc4c(c3)OCCO4)CC2)cc1F,inactive
13,Cc1cc(N[S+](=O)([O-])c2ccc(NC(=O)Cc3ccc(F)c(C(F)(F)F)c3)cc2)no1,inactive
14,CC(C)Oc1ccccc1C(=O)Nc1nc(-c2ccccc2)cs1,inactive
15,CC(C)c1cc(C(C)C)c(S(=O)(=O)Nc2cccc3cccnc23)c(C(C)C)c1,inactive
16,N#Cc1cccc(S(=O)(=O)N2CCN(S(=O)(=O)c3ccc4c(c3)OCCO4)CC2)c1,inactive
17,FC(F)(F)c1ccccc1-c1nc(NCC#Cc2cccnc2)c2ccccc2n1,inactive
18,C/C=C1\[C@H](O[C@@H]2O[C@H](CO)[C@@H](O)[C@H](O)[C@H]2O)OC=C2C(=O)OCCc3ccc(O)c(c3)Oc3ccc(cc3)CCOC(=O)C[C@H]21,inactive
19,N#CN1CCC(NS(=O)(=O)c2ccc(C(F)(F)F)cc2)C1 (stereo not given),inactive
20,CC(C)CCCCC(=O)N[C@@H](CO)C(=O)N[C@@H](CC(C)C)C(=O)[C@@]1(CO)CO1,inactive
